Data from PubChem BioAssay (Tox21).
Where “and” joins values, the source holds several entries; their conditions need not be identical. Equal values may be shown once. Results filed as inconclusive are left out. Calls of active or inactive are those of the source. Unless noted, calls come from the whole dose curve; as a rule, active = well fitted curve in the direction sought with a large enough effect in the repeat runs; inconclusive = weak or mixed curves; inactive = no such curve, though single readings can be large; an effect the other way counts as inactive or inconclusive.

Experiments:
[1] = qHTS assay for small molecules that induce genotoxicity in human embryonic kidney cells expressing luciferase-tagged ATAD5 (AID 651632); note: nearly all actives have a fitted effect of over 15% in size; note: potency is the fitted concentration of half-maximal effect
Summary of the method: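 HEK293T cells carrying luciferase-tagged ATAD5 were given compound or DMSO vehicle and incubated 16 hr at 37C, 5% CO2. Luciferase activity was read after 30 min at room temperature with Amplite; a rise signals genotoxic stress.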

[2] = qHTS assay for small molecule agonists of the p53 signaling pathway - cell viability (AID 651633; calls by dose curve; note: nearly all actives have a fitted effect of over 30% in size; note: potency is the fitted concentration of half-maximal effect)
Summary of the method: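 p53RE-bla cells, seeded at 4,000 per well and rested 5 h at 37 C/5% CO2, received compounds in DMSO for 16 h at 37 C. CellTiter-Glo was then added, and luminescence was read after 30 min at room temperature to gauge cytotoxicity.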

[3] = qHTS assay for small molecules that induce genotoxicity in human embryonic kidney cells expressing luciferase-tagged ATAD5 - cell viability (AID 651634; calls by dose curve; note: nearly all actives have a fitted effect of over 25% in size; note: potency is the fitted concentration of half-maximal effect)
Summary of the method: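 HEK293T cells carrying luciferase-tagged ATAD5, 2,000 cells/well, exposed to compound for 15.5 hr at 37C. Viability read as live-cell protease activity by CellTiter-Fluor fluorescence after 30 min at 37C.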

[4] = qHTS assay for small molecule disruptors of the mitochondrial membrane potential - cell viability (AID 720634; calls by dose curve; note: nearly all actives have a fitted effect of over 20% in size; note: potency is the fitted concentration of half-maximal effect)
Summary of the method: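 HepG2 cells, 2,000 per well, attached overnight, then treated 1 hr at 37 C, 5% CO2. Viability read as ATP by CellTiter-Glo luminescence after 30 min at room temperature. Read in the same wells as the m-MPI membrane-potential dye assay.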

[5] = qHTS assay for small molecule disruptors of the mitochondrial membrane potential (AID 720635); note: potency is the fitted concentration of half-maximal effect
Summary of the method: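 HepG2 cells (2,000/well) attached overnight at 37C, then took compound for 1 hr at 37C, 5% CO2. Mito-MPS dye was added for 30 min; fluorescence was read at 490/535 nm (monomers) and 540/590 nm (aggregates).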

[6] = qHTS assay to test for compound auto fluorescence at 590 nm (red) in HepG2 cells (AID 720674)
Summary of the method: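 Rose Bengal sodium served as the red fluorophore standard. HepG2 monolayers (overnight attachment, MEM with 10% FBS) were exposed to test compounds for 1 hr at 37 C and read at Ex 540/Em 590 nm.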

[7] = qHTS assay to test for compound auto fluorescence at 535 nm (green) in HepG2 cells (AID 720675)
[8] = qHTS assay to test for compound auto fluorescence at 590 nm (red) in HEK293 cells (AID 720679)
Summary of the method: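 HEK293 cells (2,000/well, 10% dialyzed FBS) attached 4-5 hr, then dosed with compound or DMSO and incubated overnight at 37C, 5% CO2. Red fluorescence read at 540/590 nm, Rose Bengal sodium as reference fluorophore.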

[9] = qHTS assay for small molecule agonists of the p53 signaling pathway (AID 651631; calls by dose curve; note: nearly all actives have a fitted effect of over 15% in size; note: potency is the fitted concentration of half-maximal effect)
Summary of the method: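 HCT-116 cells carrying a beta-lactamase reporter under p53 response elements were dosed with compound for 16 h at 37 °C. LiveBLAzer B/G FRET substrate was then added for 2 h at room temperature, and fluorescence intensity was read to detect pathway agonism.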

[10] = qHTS assay to test for compound auto fluorescence at 460 nm (blue) in HEK293 cells (AID 720678); note: potency is the fitted concentration of half-maximal effect
Summary of the method: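 HEK293 cells (2,000/well, medium with 10% dialyzed FBS) attached 4-5 hr, then exposed to compound overnight at 37C, 5% CO2. Blue fluorescence read at 405/460 nm, with triamterene as reference fluorophore.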

Measured: Potency
Tags give direction and shape of the fitted curve or compound fluorescence and quenching.

c1ccc2c(c1)OCC(C1=NCCN1)O2 (stereo not drawn)
inactive: [1] | [2] | [3] | [4] | [6] | [7] | [8]
active: [5] 27.8 µM

Clc1ccc(C(c2ccccc2Cl)C(Cl)(Cl)Cl)cc1 (stereo not drawn)
inactive: [3] | [6] | [7] | [10] | [8]
active: [9] 69 µM | [2] 54.8 µM and 40.2 µM

O=C(O)COc1nc(Cl)c(Cl)cc1Cl
inactive: [1] | [2] | [3] | [4] | [6] | [7] | [10] | [8]
active: [5] 19.8 µM

O=[N+]([O-])c1ccc(Oc2ccc(C(F)(F)F)cc2[N+](=O)[O-])cc1
active: [4] 19.3 µM | [5] 12.2 µM
inactive: [1] | [2] | [3] | [6] | [7] | [10] | [8]

CC(Cc1ccc(C(C)(C)C)cc1)CN1C[C@@H](C)O[C@@H](C)C1 (stereo partly drawn)
active: [5] 61.1 µM
inactive: [1] | [2] | [3] | [4] | [6] | [7] | [8]

O=[N+]([O-])c1ccc2ccc3cccc4ccc1c2c34
inactive: [2] | [3] | [4] | [6] | [10] | [8]
active: [1] 48.5 µM | [5] 1.22 µM

[Cl][Sb]([Cl])[Cl]
active: [9] 34.4 µM
inactive: [2] | [4] | [6] | [7] | [10] | [8]

CC(C)CCCCCCCOP(=O)(Oc1ccccc1)Oc1ccccc1
inactive: [9] | [2] | [6] | [7] | [10] | [8]

C1CCC2CCCCC2C1 (stereo not drawn)
inactive: [9] | [2] | [3] | [4] | [6] | [7] | [8]

c1ccc(Nc2ccc3ccccc3c2)cc1
active: [4] 17.1 µM | [5] 8.58 µM and 13.7 µM
inactive: [1] | [2] | [3] | [6] | [7] | [10] | [8]

COP(=S)(OC)Oc1cc(Cl)c(Br)cc1Cl
active: [4] 54.5 µM | [5] 6.86 µM
inactive: [1] | [2] | [3] | [6] | [7] | [10] | [8]

O=C(NC(=O)c1c(F)cccc1F)Nc1cc(Cl)c(OC(F)(F)C(F)F)c(Cl)c1
inactive: [1] | [2] | [3] | [4] | [6] | [7] | [10] | [8]
active: [5] 19.3 µM

CCC(C)(C)C(=O)OC1=C(c2ccc(Cl)cc2Cl)C(=O)OC12CCCCC2
active: [9] 7.7 µM | [2] 61.1 µM | [5] 9.69 µM
inactive: [3] | [6] | [7] | [10] | [8]

CCC(C)c1cc([N+](=O)[O-])cc([N+](=O)[O-])c1OC(=O)C=C(C)C (stereo not drawn)
inactive: [1] | [6] | [7] | [10] | [8]
active: [9] 12.2 µM | [3] 30.6 µM

BrC(Br)Br
inactive: [9] | [2] | [3] | [4] | [6] | [7] | [10] | [8]

CC(C)CCCCCOC(=O)c1ccccc1C(=O)OCCCCCC(C)C
inactive: [9] | [2] | [3] | [4] | [6] | [7] | [10] | [8]

CC(C)OC(=S)S
inactive: [9] | [1] | [2] | [4] | [6] | [10] | [8]

Oc1ccc(C2(c3ccc(O)cc3)c3ccccc3-c3ccccc32)cc1
active: [9] 61.1 µM | [2] 0.172 µM | [5] 61.1 µM
inactive: [6] | [7] | [10] | [8]

N#CCCSCCC#N
inactive: [1] | [2] | [3] | [4] | [5] | [6] | [7] | [10] | [8]

COc1cc(C=O)cc2c1[C@H](COC(N)=O)[C@]1(OC(C)=O)ON2C[C@H]2[C@@H]1N2C(C)=O
inactive: [1] | [4] | [5] | [6] | [7] | [10] | [8]
active: [9] 1.54 µM

O=C(CCCN1CCC2(CC1)C(=O)NCN2c1ccccc1)c1ccc(F)cc1
active: [5] 3.35 µM
inactive: [1] | [2] | [3] | [4] | [6] | [7] | [10] | [8]

CSCCCN=C=S
active: [9] 54.5 µM | [3] 54.5 µM
inactive: [4] | [6] | [10] | [8]

CCOC(=O)CC(=O)CCl
inactive: [4] | [6] | [10] | [8]
active: [9] 68.6 µM

Clc1ccc(COC(Cn2ccnc2)c2ccc(Cl)cc2Cl)cc1 (stereo not drawn)
active: [2] 29.8 µM and 27.2 µM | [3] 26.6 µM | [4] 26.6 µM | [5] 18.8 µM and 45.3 µM and 54.3 µM
inactive: [1] | [6] | [7] | [10] | [8]

c1ccc(OCC2CO2)cc1 (stereo not drawn)
inactive: [9] | [2] | [4] | [6] | [7] | [10] | [8]

O=C(O)c1cc[c]([Hg][Cl])cc1
active: [9] 61.1 µM
inactive: [4] | [6] | [7] | [10] | [8]

COC12CC[C@@]3(C[C@@H]1C(C)(O)C(C)(C)C)[C@H]1Cc4ccc(O)c5c4[C@@]3(CCN1CC1CC1)[C@H]2O5 (stereo partly drawn)
active: [2] 54.1 µM | [3] 60.7 µM | [4] 54.1 µM | [5] 19.2 µM
inactive: [1] | [6] | [7] | [10] | [8]

CCCCCCCCCBr
inactive: [9] | [2] | [3] | [4] | [6] | [8]

ClC(Cl)=C(c1ccc(Cl)cc1)c1ccc(Cl)cc1
active: [2] 70.3 µM and 48.6 µM | [5] 22.2 µM and 24.3 µM
inactive: [1] | [3] | [4] | [6] | [7] | [10] | [8]

c1ccc2cc3c(cc2c1)-c1cccc2cccc-3c12
inactive: [2] | [3] | [4] | [6] | [7] | [8]
active: [9] 1.7 µM | [10] 3.55 µM [fluorescent]

CC(C)CC(C)N (stereo not drawn)
inactive: [9] | [2] | [3] | [4] | [5] | [6] | [8]

N#CNC#N
inactive: [9] | [2] | [3] | [4] | [6] | [7] | [10] | [8]

Oc1c(Cl)c(Cl)cc(Cl)c1Cl
inactive: [1] | [2] | [4] | [6] | [7] | [10] | [8]
active: [5] 5.3 µM

CC(C)CC(C)(c1ccc(O)cc1)c1ccc(O)cc1
active: [2] 68.7 µM and 61.1 µM | [4] 34.4 µM and 27.3 µM | [5] 6.87 µM and 6.86 µM
inactive: [1] | [6] | [7] | [8]

CCCCCCCCCCCCCCC(Br)C(=O)O (stereo not drawn)
active: [2] 54.5 µM
inactive: [1] | [4] | [6] | [10] | [8]

CC(C)(C)C(O)/C(=C\c1ccc(Cl)cc1Cl)n1cncn1 (stereo not drawn)
inactive: [1] | [2] | [6] | [7] | [10] | [8]
active: [5] 10.4 µM

C=CC(=O)OCC(COC(=O)C=C)(COC(=O)C=C)COC(=O)C=C
active: [1] 5.45 µM | [2] 6.86 µM
inactive: [4] | [6] | [7] | [10] | [8]

CC(C)CC(C)Nc1ccc(Nc2ccccc2)cc1 (stereo not drawn)
active: [2] 53.5 µM | [4] 23.9 µM | [5] 13.4 µM
inactive: [1] | [6] | [10] | [8]

S=C=Nc1cccc2ccccc12
inactive: [1] | [6] | [7] | [10] | [8]
active: [2] 48.1 µM | [4] 48.1 µM | [5] 17.1 µM

CC1CCC(C(C)C)C(OC(=O)c2ccccc2N)C1 (stereo not drawn)
inactive: [1] | [3] | [6] | [10] | [8]
active: [2] 26.6 µM and 60.3 µM | [5] 13.3 µM and 17 µM

CN(C)C1CSSSC1
inactive: [1] | [2] | [3] | [4] | [6] | [7] | [10] | [8]

O=S(=O)(c1ccc(Cl)cc1)c1ccc(Cl)cc1
inactive: [1] | [2] | [6] | [7] | [10] | [8]
active: [5] 4.92 µM

Nc1ccc(Sc2ccc(N)cc2)cc1
inactive: [1] | [2] | [3] | [4] | [6] | [7] | [8]

ClC1=C(Cl)C2(Cl)C3C(Cl)C(Cl)CC3C1(Cl)C2(Cl)Cl (stereo not drawn)
inactive: [1] | [3] | [4] | [6] | [8]
active: [2] 54.3 µM and 61.1 µM | [5] 7.67 µM and 13.7 µM

c1ccc2c(c1)[nH]c1cnccc12
inactive: [1] | [2] | [4] | [5] | [6] | [7] | [10] | [8]

ClCc1ccc(Cl)cc1Cl
inactive: [1] | [2] | [4] | [6] | [10] | [8]

ClC1=C(Cl)[C@]2(Cl)[C@@H]3[C@@H]4C[C@@H]([C@H]5O[C@@H]45)[C@@H]3[C@@]1(Cl)C2(Cl)Cl
active: [2] 30.6 µM | [5] 19.3 µM
inactive: [1] | [3] | [6] | [7] | [10] | [8]

COc1ccc(N)cc1N
inactive: [1] | [6] | [7] | [8]
active: [2] 22.4 µM and 33 µM | [4] 63.1 µM and 29.4 µM | [5] 1.78 µM and 4.15 µM

O=[N+]([O-])c1c2ccccc2cc2ccccc12
inactive: [1] | [2] | [3] | [6] | [10] | [8]
active: [5] 8.53 µM

Clc1ccc(CO/N=C(\Cn2ccnc2)c2ccc(Cl)cc2Cl)c(Cl)c1
inactive: [1] | [4] | [6] | [7] | [10] | [8]
active: [2] 26.6 µM

CC(=O)C(Cl)(Cl)Cl
active: [4] 0.209 µM | [5] 0.743 µM
inactive: [1] | [2] | [6] | [10] | [8]
